Measured values taken from the supplement of paper PMC12350171.
Where a name gives a salt, the structure may show the parent alone.

Each molecule was assayed on Haemophilus parainfluenzae (assay: growth AUC normalised to DMSO control (fraction of control); higher = less growth inhibition, active = hit call of the paper). Conditions: 20 µM;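 active = AUC significantly below DMSO controls by Student t-fit with adjusted P under 0.01; inactive = not significantly reduced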.
How it was run: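 Three biological replicates were carried out, with OD578 read hourly for 24 h. Before inoculation at a starting OD578 of 0.01, pathogens were passaged anaerobically twice; plates were pre-reduced mGAM containing 20 μM compound and 1% DMSO, sealed with breathable membranes, and the Haemophilus parainfluenzae medium carried added hemin and NAD. Area under each growth curve was calculated by the trapezoidal rule up to the exponential-to-stationary transition and normalised to DMSO controls on the same plate.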

SMILES | growth AUC normalised to DMSO control
CN1CCC(=C2c3ccccc3Sc3ccccc32)CC1 [Pimethixene maleate] | 0.908 (inactive)
CN1CCN(C(c2ccccc2)c2ccccc2)CC1 [Cyclizine hydrochloride] | 0.995 (inactive)
C[C@H](CCC(=O)O)[C@H]1CC[C@H]2[C@@H]3[C@H](O)C[C@@H]4C[C@H](O)CC[C@]4(C)[C@H]3CC[C@]12C [Chenodiol] | 0.95 (inactive)
COc1cc2nc(N3CCN(C(=O)c4ccco4)CC3)nc(N)c2cc1OC [Prazosin hydrochloride] | 0.981 (inactive)
COc1cc([C@@H]2c3cc4c(cc3[C@@H](O[C@@H]3O[C@@H]5CO[C@@H](C)O[C@H]5[C@H](O)[C@H]3O)[C@H]3COC(=O)[C@H]23)OCO4)cc(OC)c1O [Etoposide] | 1.03 (inactive)
CCCCCN(CCCCC)C(=O)C(CCC(=O)O)NC(=O)c1ccc(Cl)c(Cl)c1 (centres undefined) [Lorglumide sodium salt] | 0.982 (inactive)
Cc1cc(NC(=O)C2=C(O)c3ccccc3S(=O)(=O)N2C)no1 [Isoxicam] | 0.991 (inactive)
CN(C)C(=N)NC(=N)N [Metformin hydrochloride] | 1.03 (inactive)
NS(=O)(=O)Cc1noc2ccccc12 [Zonisamide] | 0.981 (inactive)
COc1ccccc1N1CCN(CCCNc2cc(=O)n(C)c(=O)n2C)CC1 [Urapidil hydrochloride] | 0.979 (inactive)
CNCCC(Oc1ccccc1OC)c1ccccc1 (centres undefined) [Nisoxetine hydrochloride] | 1.02 (inactive)
CC(=O)CCCCn1c(=O)c2c(ncn2C)n(C)c1=O [Pentoxifylline] | 1.01 (inactive)
CN(C)CCCC1(c2ccc(F)cc2)OCc2cc(C#N)ccc21 (centres undefined) [Citalopram hydrobromide] | 1.01 (inactive)
CC1COc2c(N3CCN(C)CC3)c(F)cc3c(=O)c(C(=O)O)cn1c23 (centres undefined) [Ofloxacin] | 0.0492 (active)
O=C1CC2(CCCC2)CC(=O)N1CCCCN1CCN(c2ncccn2)CC1 [Buspirone hydrochloride] | 1.09 (inactive)
CN(C)CCOC(=O)COc1ccc(Cl)cc1 [Meclofenoxate hydrochloride] | 0.896 (inactive)
CC(N)CCCC(C)(C)O (centres undefined) [Heptaminol hydrochloride] | 1.02 (inactive)
COc1cccc2c1C(=O)c1c(O)c3c(c(O)c1C2=O)C[C@@](O)(C(=O)CO)C[C@@H]3O[C@H]1C[C@H](N)[C@H](O)[C@H](C)O1 [Doxorubicin hydrochloride] | 0.979 (inactive)
OCCOCCN1CCN(C(c2ccccc2)c2ccc(Cl)cc2)CC1 (centres undefined) [Hydroxyzine dihydrochloride] | 0.978 (inactive)
O=C1NCCN1CCN1CCC(c2cn(-c3ccc(F)cc3)c3ccc(Cl)cc23)CC1 [Sertindole] | 1 (inactive)

SMILES | growth AUC normalised to DMSO control
CCCc1nc2c(C)cc(-c3nc4ccccc4n3C)cc2n1Cc1ccc(-c2ccccc2C(=O)O)cc1 [Telmisartan] | 1.03 (inactive)
CCN(CC)CCOC(=O)C(c1ccccc1)c1ccccc1 [Adiphenine hydrochloride] | 1.02 (inactive)
CCOc1cc(CC(=O)N[C@@H](CC(C)C)c2ccccc2N2CCCCC2)ccc1C(=O)O [Repaglinide] | 1.08 (inactive)
O=C(O)Cc1ccccc1Nc1c(Cl)cccc1Cl [Diclofenac sodium] | 0.936 (inactive)
CC(C)(O)c1ccccc1CC[C@@H](SCC1(CC(=O)O)CC1)c1cccc(/C=C/c2ccc3ccc(Cl)cc3n2)c1 [Montelukast] | 0.964 (inactive)
O=C(NCCNCC(O)COc1ccc(O)cc1)N1CCOCC1 (centres undefined) [Xamoterol hemifumarate] | 0.775 (inactive)
CNNCc1ccc(C(=O)NC(C)C)cc1 [Procarbazine hydrochloride] | 0.995 (inactive)
CN(C)CCOC(=O)C(c1ccccc1)C1(O)CCCC1 (centres undefined) [Cyclopentolate hydrochloride] | 1.04 (inactive)
CC(=O)OCC(=O)[C@@]12OC3(CCCC3)O[C@@H]1C[C@H]1[C@@H]3CCC4=CC(=O)C=C[C@]4(C)[C@@]3(F)[C@@H](O)C[C@@]12C [Amcinonide] | 1.03 (inactive)
NS(=O)(=O)c1cc(C2(O)NC(=O)c3ccccc32)ccc1Cl (centres undefined) [Chlorthalidone] | 1.01 (inactive)
N=C(N)NS(=O)(=O)c1ccc(N)cc1 [Sulfaguanidine] | 1.04 (inactive)
CC(N/C(=N\C#N)Nc1ccncc1)C(C)(C)C (centres undefined) [Pinacidil monohydrate] | 1 (inactive)
CC(C)(C)NC[C@H](O)c1ccc(O)c(CO)c1 [Levalbuterol hydrochloride] | 0.993 (inactive)
Cc1ccccc1N1C(=O)c2cc(S(N)(=O)=O)c(Cl)cc2NC1C (centres undefined) [Metolazone] | 0.966 (inactive)
COc1ccccc1OCC(O)COC(N)=O (centres undefined) [Methocarbamol] | 0.977 (inactive)
COc1ccccc1N1CCN(CCCCNC(=O)c2ccc3ccccc3c2)CC1 | 0.997 (inactive)
C[C@]12CC[C@@H]3c4ccc(O)cc4C[C@@H](CCCCCCCCC[S+]([O-])CCCC(F)(F)C(F)(F)F)[C@H]3[C@@H]1CC[C@@H]2O (some centres undefined) [Fulvestrant] | 1.32 (inactive)
O=C(O)c1cc(/N=N/c2ccc(S(=O)(=O)Nc3ccccn3)cc2)ccc1O [Sulfasalazine] | 1.04 (inactive)
CCCCC(CC)CNC(=N)NC(=N)NCCCCCCNC(=N)NC(=N)NCC(CC)CCCC (centres undefined) [Alexidine dihydrochloride] | 0.861 (inactive)
